# Assay outcomes: PubChem BioAssay, Sanford-Burnham Center for Chemical Genomics
# In the library only some 2.9% were active in any assay of this set; here they are far more common.
# H9c2 TAG inh = triacylglycerol accumulation inhibition; H9c2 cells, Nile Red lipid (TAG) fluorescence; cells loaded with 200 µM oleic acid; inhibition, % at 12.5 µM; 230,000 tested, 0.66% active;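 active = pattern-corrected inhibition of lipid staining of at least 50% with the nuclear-stain viability signal not falling by more than 50%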;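 note: 0% = DMSO wells and 100% = triacsin C control wells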
# Cardio protect = modulators protecting cardiomyocytes from myocardial damage; H9c2 cardiomyocytes, H2O2 injury protection, ATPLite, 2 h; protection from H2O2 cell death, % at 20 µM; 360,000 tested, 0.63% active;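 active = compounds giving at least 50% protection of heart cells from peroxide-induced death in the single-dose screen, raw or plate-pattern-corrected value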;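 note: 0% = DMSO wells with peroxide and 100% = DMSO wells without peroxide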
# APOBEC3A inh = blocks human APOBEC3A ssDNA deamination; P31941; 330,000 tested, 0.41% active; inhibition, % at 20 µM; recombinant A3A, FAM/TAMRA ssDNA deamination fluorescence;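 active = at least 40% inhibition at 20 µM here, with at most 30% in a related deaminase screen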;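 note: plate controls were A3A with DMSO for no effect and wells lacking A3A enzyme for full effect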
# Target sequence (P31941 whole entry, looked up): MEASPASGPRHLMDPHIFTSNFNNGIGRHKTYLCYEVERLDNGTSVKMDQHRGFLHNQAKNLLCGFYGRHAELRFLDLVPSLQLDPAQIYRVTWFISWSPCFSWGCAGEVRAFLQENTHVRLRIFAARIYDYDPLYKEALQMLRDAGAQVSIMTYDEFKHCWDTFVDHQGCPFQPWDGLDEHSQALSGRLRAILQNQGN
# NadD block = blocks S. aureus nicotinate mononucleotide adenylyltransferase; purified NadD enzyme, colorimetric absorbance read-out; inhibition, % at 20 µM; 360,000 tested, 0.78% active; in the data active = inhibition above about 26%
# A3G deaminase = inhibitors of human APOBEC3G DNA deaminase. recombinant A3G, ssDNA deamination FAM/TAMRA fluorescence. inhibition, % at 20 µM. 330,000 tested, 0.28% active;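 active = inhibition of at least 40% at 20 µM, with no more than 30% in the related APOBEC3A deaminase screen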;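 note: plate controls were DMSO wells with A3G for no effect and wells lacking A3G enzyme for full effect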
# Target sequence (Q9HC16 whole entry, looked up): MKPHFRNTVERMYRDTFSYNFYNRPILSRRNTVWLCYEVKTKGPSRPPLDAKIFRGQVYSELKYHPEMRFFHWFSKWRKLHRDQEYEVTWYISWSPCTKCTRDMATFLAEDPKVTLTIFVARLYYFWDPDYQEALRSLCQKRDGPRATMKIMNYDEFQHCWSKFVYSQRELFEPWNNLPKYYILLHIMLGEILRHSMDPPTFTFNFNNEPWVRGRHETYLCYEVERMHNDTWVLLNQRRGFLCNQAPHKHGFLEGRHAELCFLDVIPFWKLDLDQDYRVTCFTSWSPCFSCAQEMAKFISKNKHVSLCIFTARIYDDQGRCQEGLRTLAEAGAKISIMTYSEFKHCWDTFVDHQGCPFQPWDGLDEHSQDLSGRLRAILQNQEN
# PfG6PD inh = PfG6PD (Plasmodium falciparum) enzyme inhibition. PfGluPho enzyme, NADPH resazurin-diaphorase fluorescence. inhibition, % at 20 µM. 350,000 tested, 0.78% active;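 active = inhibition reaching at least a set limit at 20 µM in the primary screen, cut at about 59% in these data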;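 note: 0% = DMSO wells with substrate and 100% = DMSO wells lacking glucose-6-phosphate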
# H9c2 TAG conf = triacylglycerol accumulation inhibition, confirmation; shares compounds with H9c2 TAG inh; H9c2 lipid accumulation, Nile Red fluorescence; cells loaded with 200 µM oleic acid; inhibition, % at 12.5 µM; 990 tested, 71% active;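 active = mean inhibition across replicates of 40% or more; inactive = mean inhibition below 40%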;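 note: plate controls were DMSO only wells for no effect and Triacsin C treated wells for full effect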
# Numbers without * were called inactive; . = no result shown.
SMILES,H9c2 TAG inh,Cardio protect,APOBEC3A inh,NadD block,A3G deaminase,PfG6PD inh,H9c2 TAG conf
CCCc1cc(C(=O)N/N=C/c2ccc(CC)s2)c2ccccc2n1,56*,-10,-2,-4,-2,-7,61*
CN(C)C(CNc1ncnc2sc3c(c12)CCCC3)c1ccco1 (stereo unspecified),-62,-4,5,-1,-9,8,.
CC(=O)c1ccc2c(c1)N(C)c1ccccc1S2,13,-4,4,-9,-3,8,.
Oc1ccccc1C(=S)N1CCN(c2cccc(Cl)c2)CC1,-11,-6,1,3,33,53,.
COc1cc(C(=O)OCC(=O)c2c(N)n(C)c(=O)n(C)c2=O)ccc1OCCC(C)C,-18,1,-3,3,-5,-3,.
CCOC(=O)[C@H]1[C@H]2COc3ccc(Cl)cc3[C@@H]2N2C(=O)c3cc(OC)ccc3NC(=O)[C@@]12C,58*,44,0,0,-10,1,41*
COC(=O)[C@]1(C)N[C@H](c2ccc(-c3ccc(Cl)c(Cl)c3)c(OC)c2)[C@@H]2C(=O)N(C)C(=O)[C@@H]21,51*,3,0,-10,-3,8,36
COc1cc(CNc2ccc3[nH]c(=O)[nH]c3c2)ccc1OCc1c(F)cccc1Cl,.,4,-6,3,-6,22,.
O=S(=O)(c1ccc(OCC(O)CNC23CC4CC(CC(C4)C2)C3)c(Cl)c1)N1CCOCC1 (stereo unspecified),59*,5,-2,-17,-4,16,31
O=C1C(Cl)=C(NCc2ccco2)C(=O)c2ccccc21,65*,-20,.,-1,.,-109,46*
COc1ccc(C(C(=O)NC(C)(C)C)N(Cc2ccco2)C(=O)CCC(=O)Nc2cc(C)on2)cc1 (stereo unspecified),56*,-2,1,-2,-1,-3,46*
CCOC(=O)C(C)Oc1cccc2c(=O)n(CC(=O)NCc3ccc4c(c3)OCO4)ccc12 (stereo unspecified),54*,-3,-2,1,-7,-2,55*
Cn1cccc1/C=C1\SC(=Nc2ccccc2)NC1=O,18,-6,-4,-5,-4,10,.
Cc1cccc(N2CCN(S(=O)(=O)c3ccc4c(c3)NC(=O)CO4)CC2)c1C,.,-5,-5,10,-8,-6,.
Cc1ccc(C(=O)NCCc2nnc3ccc(SCC(=O)N4CCCCC4)nn23)cc1,14,2,-1,0,0,19,.
COc1cccc(Nc2nc(C(N)Cc3ccc(C(F)(F)F)cc3)cs2)n1 (stereo unspecified),72*,-12,.,11,.,.,37
O=C(c1ccc(S(=O)(=O)N2CCCC2)cc1)N(c1ccc(F)cc1)C1C=CS(=O)(=O)C1 (stereo unspecified),2,4,3,-4,-2,5,.
CCOc1cc(CNc2ccc3c(c2)OCCO3)cc(Br)c1OCC,53*,9,-5,-8,-7,33,53*
CC(C)C[C@H]1C(=O)N2CCC[C@H]2[C@]2(O)O[C@](NC(=O)[C@@H]3C=C4c5cccc6[nH]c(Br)c(c56)CC4N(C)C3)(C(C)C)C(=O)N12 (stereo partly specified),62*,31,-1,5,-4,24,92*
CC(=O)c1ccc(OCCCC(=O)NC2CCCCC2C)cc1 (stereo unspecified),.,2,-2,-2,-6,-8,.
CC(=O)Nc1ccc(NC(=O)CCNC(=O)c2ccccc2Cl)cc1,.,0,1,-4,-1,-13,.
COc1ccc(N2C(=O)CC(Sc3n[nH]c(-c4cccc(C)c4)n3)C2=O)cc1 (stereo unspecified),2,-16,-4,-2,34,6,.
Cc1cc(C)c2nc(NNC(=O)c3ccc(S(=O)(=O)N4CCCC(C)C4)cc3)sc2c1 (stereo unspecified),-5,33,-7,15,-11,-9,.
COc1cc([N+](=O)[O-])c2ncsc2c1,.,1,-4,1,-3,-2,.
Cc1onc(-c2ccc(Cl)cc2Cl)c1-c1csc(N/N=C/c2ccccc2)n1,61*,-13,-4,17,-7,16,42*
SMILES,H9c2 TAG inh,Cardio protect,APOBEC3A inh,NadD block,A3G deaminase,PfG6PD inh,H9c2 TAG conf
Nc1ccc2ccccc2c1N=Nc1ccccc1,56*,-8,.,-5,.,22,53*
CCO[C@@H]1OC(C(=O)N2CCN(Cc3ccccc3)CC2)=C[C@H](c2ccc(C(F)(F)F)cc2)[C@H]1CCCO,53*,7,-6,0,-11,-1,52*
O=C(Cn1ncn2c(cc3ccccc32)c1=O)NCCc1cccs1,.,-3,-3,1,-5,2,.
COc1ccc(CN2C(=O)C(CC(=O)NCCc3ccccn3)CC(C(=O)N3CCOCC3)=C2C)cc1 (stereo unspecified),.,5,.,-7,.,.,.
Cc1cccn2c(=O)c3cc(C(=O)NC4CCCC4)n(C)c3nc12,.,29,-4,0,-8,19,.
COc1ccccc1C(=O)NCC(=O)OCC(=O)c1cccc2ccccc12,-8,-1,0,-12,-6,-3,.
Nc1c(Cl)cc(-c2csc(N3CCCC3c3nc4cc(Cl)c(N5CCCCC5)cc4n3CCOCCO)n2)cc1Cl (stereo unspecified),75*,-5,-3,28,-7,7,81*
COc1ccccc1Nc1nnc(SCC(=O)Nc2nc(-c3ccc(F)cc3)cs2)s1,51*,6,3,18,-10,-7,57*
Cc1ccc(NC(=O)CSc2nnnn2-c2ccc3c(c2)OCO3)cc1C,57*,-17,5,-5,2,-5,-15
CC1CC1C(=O)Nc1nc(-c2ccccn2)cs1 (stereo unspecified),-19,15,1,4,35,58,.
O=C(C1CC1)N1N=C(c2ccccc2)CC1(O)C(F)(F)C(F)(F)F (stereo unspecified),.,-2,-4,3,0,0,.
Cc1cc2c(cc1C)CSC(c1ccccc1OC(=O)C(C)C)SC2,52*,-4,-7,-2,-8,-14,24
CCCCNC(=O)C(=O)Nc1ccc2c(c1)N(S(=O)(=O)c1cccs1)CCC2,60*,-4,.,-2,.,15,54*
COc1ccc(NS(=O)(=O)c2cc(NC(=O)c3ccc(Cl)cc3)ccc2N2CCOCC2)cc1,30,-3,-2,13,-3,20,.
Cc1ccc(NC(=O)c2cc3ccccc3o2)cc1S(=O)(=O)N(C)C,70*,-20,.,-1,.,27,26
CCCc1nc2oc3c(NCCN(C)C)ncnc3c2c2c1CCCC2,58*,-15,1,-8,-6,-5,24
O=C(Nc1ccc(F)cc1)c1cc(Cl)sc1Cl,52*,0,-1,-4,-3,0,-4
O=C(O)CC12CC3CC(C1)CC(n1cncn1)(C3)C2,2,5,-1,-2,-5,1,.
CCc1nnc(NC(=O)CSCc2cc(=O)n3nc(C)sc3n2)s1,.,7,-4,-6,-4,11,.
